Compound activity from PubChem BioAssay.
Cycloheximide cs: affects cycloheximide protein synthesis inhibition readout, counter-screen. cell reporter, cycloheximide protein synthesis inhibition counterscreen. max response, %. 12% of 300,000 active; in the data active means max response mostly above about 13%, no sharp cut-off; inactive means mostly below about 14%; further: read at 38.3 µM for the half of the compounds with a filed dose; 0% is about no effect
AmpC inh no detg: blocks E. coli AmpC beta-lactamase in detergent-free assay; P00811; AmpC nitrocefin hydrolysis, absorbance 480 nm, 0.0001% Triton; Potency, µM (top dose mostly 57.1 µM), for the others: at the top dose activity change, negative = inhibition, usual class: inhibitors; 0.52% of 330,000 active; AID 485341;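 further: potency means the concentration at half of the fitted maximal effect; plate controls were no compound for no effect and no enzyme for full effect; nearly all actives have a fitted effect of over 20% in size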
Target sequence (P00811 whole entry, looked up): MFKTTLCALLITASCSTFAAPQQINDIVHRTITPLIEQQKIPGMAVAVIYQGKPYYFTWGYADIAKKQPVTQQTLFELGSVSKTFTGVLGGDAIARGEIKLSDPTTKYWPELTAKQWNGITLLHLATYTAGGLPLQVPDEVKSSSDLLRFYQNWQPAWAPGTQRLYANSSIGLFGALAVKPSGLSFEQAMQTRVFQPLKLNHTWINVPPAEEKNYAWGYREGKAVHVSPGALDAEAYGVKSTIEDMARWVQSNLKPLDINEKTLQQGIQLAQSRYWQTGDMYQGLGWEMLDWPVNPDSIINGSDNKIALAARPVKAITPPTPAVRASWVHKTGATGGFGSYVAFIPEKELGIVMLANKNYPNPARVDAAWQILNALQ
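20 mM phosphate pH 7.0 + 0.01% (detergent screen) or 0.0001% Triton X-100; 5.3 nM AmpC reagent; cpd preinc 15 min RT; nitrocefin (800 uM stock) to start; A480 q20 s × 4 min; Activity was normalised to no-enzyme and no-compound control wells.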
NS1 function inh: influenza NS1 inhibition; AID 2326; 0.4% of 270,000 active; Potency, µM (top dose mostly 46.1 µM), for the others: top-dose activity, positive = more growth; calls by dose curve; further: potency means the concentration at half of the fitted maximal effect; actives are rising curves; nearly all actives have a fitted effect of over 50% in size
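Growth recovery, yeast-based: influenza A NS1 expressed in S. cerevisiae causes slow growth, and suppressors are detected by OD600. The parent strain without NS1 is used as positive control.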
AmpC inh detg: AmpC beta-lactamase inhibition with detergent present; P00811; AmpC hydrolysis of nitrocefin, absorbance 480 nm, 0.01% Triton; Potency, µM (top dose mostly 114 µM), for the others: at the top dose activity change, negative = inhibition, usual class: inhibitors; 0.041% of 370,000 active; AID 485294;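 further: potency means the concentration at half of the fitted maximal effect; 0% = no-compound wells and -100% = no-enzyme wells; nearly all actives have a fitted effect of over 25% in size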
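AmpC (5.3 nM in the dispensed reagent) in 20 mM phosphate pH 7.0 with 0.01% (detergent screen) or 0.0001% Triton X-100 was preincubated with compounds for 15 min at room temperature. Nitrocefin was then added from an 800 uM solution, and hydrolysis was followed at 480 nm.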
Shiga inhibitor: Shiga toxin inhibition | Vero cells, Shiga toxin protein synthesis inhibition reporter | inhibition, % at 38.7 µM | 9.2% of 290,000 active | AID 2315; in the data active means inhibition mostly above about 28%, no sharp cut-off; inactive means mostly below about 43%; further: 0% is about no effect
* hit, by the source's call; [ ] = remark or other dose. Shown is part of a subset that was picked to be rich in hits. Unless noted, the call rests on the fitted dose curve; in most records, active means well fitted curve in the direction sought with a large enough effect; inconclusive means small, poorly fitted or top-dose-only effect, or another doubt; inactive means no such curve, though single readings can be large; an effect the other way counts as inactive or inconclusive.

O=S(=O)(c1cccc(S(=O)(=O)N2CCOCC2)c1)N1CCCCCC1 was read as Cycloheximide cs -4, AmpC inh no detg 8%, NS1 function inh 28%, AmpC inh detg -7% and Shiga inhibitor -3.
CCC(=O)Nc1ccc(C(=O)Nc2ccc(Br)cc2F)cc1 was read as Cycloheximide cs 12, AmpC inh no detg -18%, NS1 function inh 1%, AmpC inh detg 4% and Shiga inhibitor 17.
Screening COCc1nc(-c2ccc(-c3ccc(OC)cc3)nc2OC)no1 returned Cycloheximide cs 47*, AmpC inh no detg 41%, NS1 function inh -31%, AmpC inh detg -7% and Shiga inhibitor active.
For O=c1c2cc(NC(=S)NC3CCCC3)ccc2nc2n1CCCCC2 the results were Cycloheximide cs 30*, AmpC inh no detg -11%, AmpC inh detg 6% and Shiga inhibitor 38.
`CCC(=O)N1CCc2cc(S(=O)(=O)CCC(=O)Nc3cc(Cl)ccc3OC)ccc21` gave AmpC inh detg -3%.
COc1cc(OC)cc(C(=O)Nc2ccc(S(=O)(=O)N3CCOCC3)cc2)c1 was read as Cycloheximide cs -6, AmpC inh no detg -12%, NS1 function inh -6%, AmpC inh detg -12% and Shiga inhibitor -4.
O=C(Nc1ccc2c(c1)C(=O)NC2=O)c1ccc(Cl)s1 was read as Cycloheximide cs 1, AmpC inh no detg -14%, NS1 function inh 0%, AmpC inh detg -5% and Shiga inhibitor -7.
Screening Cc1ccc(-n2ncc(C(=O)NCc3cccs3)c2C2CCN(C(=O)OC(C)(C)C)CC2)cc1C returned AmpC inh detg 19%.
`COc1ccc([N+](=O)[O-])cc1N(CC(=O)NCC1CCCO1)S(C)(=O)=O` (stereo not drawn) gave Cycloheximide cs -1, AmpC inh no detg -5%, NS1 function inh 4%, AmpC inh detg -11% and Shiga inhibitor -8.
CCOC(=O)C1CCN(S(=O)(=O)c2ccc3c(c2)N(C(C)=O)CC(C)S3)CC1 (stereo not drawn) was read as Cycloheximide cs -2, AmpC inh no detg 111%, NS1 function inh -4%, AmpC inh detg -3% and Shiga inhibitor -2.
COc1ccccc1-c1cnn2c(NC3CCCC3)cc(C)nc12 was read as Cycloheximide cs 38*, AmpC inh no detg 19%, NS1 function inh -11%, AmpC inh detg -2% and Shiga inhibitor 125*.
`CCOC(=O)c1c(NC(=O)COc2ccc(F)cc2)sc2c1CCC(C)C2` (stereo not drawn) gave AmpC inh detg 13%.
`Cc1ccc(/C=C(\C#N)C(=O)N2CCCC2)c(C)c1` gave Cycloheximide cs 37*, AmpC inh no detg -9%, NS1 function inh -5%, AmpC inh detg 4% and Shiga inhibitor 125*.
O=C(COc1ccc(Cl)cc1[N+](=O)[O-])NC1CCCCC1 was read as Cycloheximide cs 24*, AmpC inh no detg 0%[2.29 µM], NS1 function inh -5%, AmpC inh detg inconclusive and Shiga inhibitor 71*.
Screening CC(C(=O)Nc1ccc(F)c(F)c1F)N(C)CC(=O)Nc1ccccc1Br (stereo not drawn) returned Cycloheximide cs -4, AmpC inh no detg 10%, NS1 function inh -9%, AmpC inh detg -13% and Shiga inhibitor -10.
For Cn1cc(Br)c(C(=O)N/N=C/c2cccc(OC3CSC3)c2)n1 the results were Cycloheximide cs 57*, AmpC inh no detg -26%, NS1 function inh 10%, AmpC inh detg -5% and Shiga inhibitor active.
Screening CC1=NN(c2cccc(C(=O)O)c2)C(=O)/C1=C\C=C/c1ccccc1 returned Cycloheximide cs 80*, AmpC inh no detg -26%, AmpC inh detg 9% and Shiga inhibitor active.
`COC(=O)c1cc2ccccc2c(=O)s1` gave Cycloheximide cs 15*, AmpC inh no detg -8%, NS1 function inh -12%, AmpC inh detg 1% and Shiga inhibitor 9.
CC(C)C[C@@H](C(=O)N[C@@H](Cc1c[nH]c2ccccc12)C(N)=O)N1C[C@]2(CCCN2C(=O)[C@H](Cc2ccccc2)NC(=O)[C@H](Cc2ccccc2)NC(=O)[C@H](CCC(N)=O)NC(=O)[C@H](CCC(N)=O)NC(=O)[C@@H]2CCCN2C(=O)[C@H](CCCCN)NC(=O)[C@@H]2CCCN2C(=O)[C@@H](N)CCCNC(=N)N)CC1=O was read as Cycloheximide cs -4 and Shiga inhibitor -9.
O=C(OCc1cc([N+](=O)[O-])cc2c1OCOC2)c1cccnc1SC(F)F was read as AmpC inh no detg -6% and AmpC inh detg 0%.
O=C1N/C(=N/Nc2ccccc2)S/C1=C\c1ccccc1 was read as Cycloheximide cs 22*, AmpC inh no detg -34%, NS1 function inh -158%, AmpC inh detg 0% and Shiga inhibitor 37.
`Cc1ccc(NC(=O)C2Cc3ccccc3N2C(=O)c2ccccc2)cc1Cl` (stereo not drawn) gave AmpC inh detg 3%.
Screening Cn1cc(S(=O)(=O)N2CCCCC2)cc1C(=O)Nc1ccc(OC(F)(F)F)cc1 returned AmpC inh detg 7%.
For O=S(=O)(c1ccccc1)N1c2cc(Cl)ccc2Oc2nc3ccccc3nc21 the results were Cycloheximide cs 65*, AmpC inh no detg -26%, NS1 function inh 4%, AmpC inh detg -5% and Shiga inhibitor 94*.
For CCOC(=O)c1sc(=S)n(-c2ccc3c(c2)OCO3)c1N the results were Cycloheximide cs 30*, AmpC inh no detg -1%, NS1 function inh -113%, AmpC inh detg -6% and Shiga inhibitor 30.
O=C(NC1CCCCC1)c1ccc(Br)o1 was read as Cycloheximide cs 8, AmpC inh no detg -6%, NS1 function inh -3%, AmpC inh detg inconclusive and Shiga inhibitor 19.
`Cc1ccc(NC(=O)Nc2nnc(-c3ccccc3)o2)cc1` gave Cycloheximide cs 51*, AmpC inh no detg -13%, NS1 function inh -11%, AmpC inh detg -9% and Shiga inhibitor 77*.
`O=C1c2ccccc2C(=O)C1c1ccc(Br)cc1` gave Cycloheximide cs 19*, AmpC inh no detg -54%, NS1 function inh 5%, AmpC inh detg 2% and Shiga inhibitor 88*.
Screening O=c1c2c(nc3cc(-c4cccc(Cl)c4)[nH]n13)CCC2 returned Cycloheximide cs 23, AmpC inh no detg -24%, NS1 function inh -3%, AmpC inh detg -1% and Shiga inhibitor 52*.
`Cc1nc2ccc(-c3nc4ccc(N)cc4[nH]3)cc2[nH]1` gave Cycloheximide cs -1, AmpC inh no detg -18%, NS1 function inh 3%, AmpC inh detg 7% and Shiga inhibitor -6.
For CCCNc1ccc(C(=O)OCC)cc1[N+](=O)[O-] the results were Cycloheximide cs 52*, AmpC inh no detg -7%, AmpC inh detg inconclusive and Shiga inhibitor 83*.
`COc1ccccc1/C=C/C(=O)N1CCN(S(=O)(=O)c2cccs2)CC1` gave AmpC inh no detg -17%.
For O=C(Nc1ccc(Br)cc1F)c1ccc2c(c1)OCCO2 the results were Cycloheximide cs 21*, AmpC inh no detg -17%, NS1 function inh -3%, AmpC inh detg 4% and Shiga inhibitor 41.
Screening Nc1ccc(Nc2nc(-c3cc4ccccc4oc3=O)cs2)cc1 returned Cycloheximide cs 43*, AmpC inh no detg -35%, NS1 function inh 17%, AmpC inh detg 0% and Shiga inhibitor 116*.
Screening COc1nc(N)nc(N2CCOCC2)n1 returned Cycloheximide cs -3, AmpC inh no detg -7%, NS1 function inh -2%, AmpC inh detg inconclusive and Shiga inhibitor -19.
